In all, about 9,900 sequences were measured (“r (bound/input frequency ratio)”: median about 0.7, highest 2% from about 6.5 on). The sample holds the highest values, similar sequences and a random draw of the others, so the mix is not that of the screen.
B1: ENSMUSG00000043670.195|Diras1 (ssRNA)
RNA: GGGAGUUCUACAGUCCGACGAUCGCUUCGAUAUCCGCAUGCUAAGCCCCUGUGGUAUCUGCGAGACUGUCCAGGAGACUUGAGUGGCUCCUGGGCCUGUGUCCCACCCAGAUGAGGGUGACUUAGAAUUCUGUGUUUAUGUGCCUGUGUGUGUGGAUGGGUGUGUGUCUGUCUUGGGAUGGGGUGUUCUUGCACCACUUUGUGUUCUUAGUGAGACCACAGUGUAAGUGGCCGUGUGUGUGUGUGGGGGGGGGCACCUAGACAUUGUGGUGUGUCUGUAUGGCUCUGUGUUUUCAGGGGUGGGCUCUUGCGGUCGCACUAGUGUGGAAUUCUCGGGUGUCAAGG
B2: ENSMUSG00000043670.200|Diras1 (ssRNA)
RNA: GGGAGUUCUACAGUCCGACGAUCGCUUCGAUAUCCGCAUGCUAGAGACUUGAGUGGCUCCUGGGCCUGUGUCCCACCCAGAUGAGGGUGACUUAGAAUUCUGUGUUUAUGUGCCUGUGUGUGUGGAUGGGUGUGUGUCUGUCUUGGGAUGGGGUGUUCUUGCACCACUUUGUGUUCUUAGUGAGACCACAGUGUAAGUGGCCGUGUGUGUGUGUGGGGGGGGGCACCUAGACAUUGUGGUGUGUCUGUAUGGCUCUGUGUUUUCAGGGGUGGGUGACACAGGCCUGUCUGAUGAGCACCAGGUCUCUUGCGGUCGCACUAGUGUGGAAUUCUCGGGUGUCAAGG
B3: ENSMUSG00000043670.201|Diras1 (ssRNA)
RNA: GGGAGUUCUACAGUCCGACGAUCGCUUCGAUAUCCGCAUGCUAUGAGUGGCUCCUGGGCCUGUGUCCCACCCAGAUGAGGGUGACUUAGAAUUCUGUGUUUAUGUGCCUGUGUGUGUGGAUGGGUGUGUGUCUGUCUUGGGAUGGGGUGUUCUUGCACCACUUUGUGUUCUUAGUGAGACCACAGUGUAAGUGGCCGUGUGUGUGUGUGGGGGGGGGCACCUAGACAUUGUGGUGUGUCUGUAUGGCUCUGUGUUUUCAGGGGUGGGUGACACAGGCCUGUCUGAUGAGCACCAGGUCUGUUCCUCUUGCGGUCGCACUAGUGUGGAAUUCUCGGGUGUCAAGG
B4: ENSMUSG00000043670.199|Diras1 (ssRNA)
RNA: GGGAGUUCUACAGUCCGACGAUCGCUUCGAUAUCCGCAUGCUAGUCCAGGAGACUUGAGUGGCUCCUGGGCCUGUGUCCCACCCAGAUGAGGGUGACUUAGAAUUCUGUGUUUAUGUGCCUGUGUGUGUGGAUGGGUGUGUGUCUGUCUUGGGAUGGGGUGUUCUUGCACCACUUUGUGUUCUUAGUGAGACCACAGUGUAAGUGGCCGUGUGUGUGUGUGGGGGGGGGCACCUAGACAUUGUGGUGUGUCUGUAUGGCUCUGUGUUUUCAGGGGUGGGUGACACAGGCCUGUCUGAUGAGCACUCUUGCGGUCGCACUAGUGUGGAAUUCUCGGGUGUCAAGG
B5: ENSMUSG00000043670.197|Diras1 (ssRNA)
RNA: GGGAGUUCUACAGUCCGACGAUCGCUUCGAUAUCCGCAUGCUAAUCUGCGAGACUGUCCAGGAGACUUGAGUGGCUCCUGGGCCUGUGUCCCACCCAGAUGAGGGUGACUUAGAAUUCUGUGUUUAUGUGCCUGUGUGUGUGGAUGGGUGUGUGUCUGUCUUGGGAUGGGGUGUUCUUGCACCACUUUGUGUUCUUAGUGAGACCACAGUGUAAGUGGCCGUGUGUGUGUGUGGGGGGGGGCACCUAGACAUUGUGGUGUGUCUGUAUGGCUCUGUGUUUUCAGGGGUGGGUGACACAGGCCUCUCUUGCGGUCGCACUAGUGUGGAAUUCUCGGGUGUCAAGG
B6: ENSMUSG00000043670.206|Diras1 (ssRNA)
RNA: GGGAGUUCUACAGUCCGACGAUCGCUUCGAUAUCCGCAUGCUAGAUGAGGGUGACUUAGAAUUCUGUGUUUAUGUGCCUGUGUGUGUGGAUGGGUGUGUGUCUGUCUUGGGAUGGGGUGUUCUUGCACCACUUUGUGUUCUUAGUGAGACCACAGUGUAAGUGGCCGUGUGUGUGUGUGGGGGGGGGCACCUAGACAUUGUGGUGUGUCUGUAUGGCUCUGUGUUUUCAGGGGUGGGUGACACAGGCCUGUCUGAUGAGCACCAGGUCUGUUCCAGGCUGUGGCAAGCUGGCUCCUGGCUCAGCUCUUGCGGUCGCACUAGUGUGGAAUUCUCGGGUGUCAAGG
B7: ENSMUSG00000043670.213|Diras1 (ssRNA)
RNA: GGGAGUUCUACAGUCCGACGAUCGCUUCGAUAUCCGCAUGCUAGUGGAUGGGUGUGUGUCUGUCUUGGGAUGGGGUGUUCUUGCACCACUUUGUGUUCUUAGUGAGACCACAGUGUAAGUGGCCGUGUGUGUGUGUGGGGGGGGGCACCUAGACAUUGUGGUGUGUCUGUAUGGCUCUGUGUUUUCAGGGGUGGGUGACACAGGCCUGUCUGAUGAGCACCAGGUCUGUUCCAGGCUGUGGCAAGCUGGCUCCUGGCUCAGAAGUGACAAAGCUGCAGUACAGAGGCCUCAGUGUGAGGUCAUCUCUUGCGGUCGCACUAGUGUGGAAUUCUCGGGUGUCAAGG
B8: ENSMUSG00000043670.216|Diras1 (ssRNA)
RNA: GGGAGUUCUACAGUCCGACGAUCGCUUCGAUAUCCGCAUGCUAGUCUUGGGAUGGGGUGUUCUUGCACCACUUUGUGUUCUUAGUGAGACCACAGUGUAAGUGGCCGUGUGUGUGUGUGGGGGGGGGCACCUAGACAUUGUGGUGUGUCUGUAUGGCUCUGUGUUUUCAGGGGUGGGUGACACAGGCCUGUCUGAUGAGCACCAGGUCUGUUCCAGGCUGUGGCAAGCUGGCUCCUGGCUCAGAAGUGACAAAGCUGCAGUACAGAGGCCUCAGUGUGAGGUCAUCACCUCACAGUGGCUACACUCUUGCGGUCGCACUAGUGUGGAAUUCUCGGGUGUCAAGG
B9: ENSMUSG00000043670.196|Diras1 (ssRNA)
RNA: GGGAGUUCUACAGUCCGACGAUCGCUUCGAUAUCCGCAUGCUAUGUGGUAUCUGCGAGACUGUCCAGGAGACUUGAGUGGCUCCUGGGCCUGUGUCCCACCCAGAUGAGGGUGACUUAGAAUUCUGUGUUUAUGUGCCUGUGUGUGUGGAUGGGUGUGUGUCUGUCUUGGGAUGGGGUGUUCUUGCACCACUUUGUGUUCUUAGUGAGACCACAGUGUAAGUGGCCGUGUGUGUGUGUGGGGGGGGGCACCUAGACAUUGUGGUGUGUCUGUAUGGCUCUGUGUUUUCAGGGGUGGGUGACACCUCUUGCGGUCGCACUAGUGUGGAAUUCUCGGGUGUCAAGG
B10: ENSMUSG00000043670.204|Diras1 (ssRNA)
RNA: GGGAGUUCUACAGUCCGACGAUCGCUUCGAUAUCCGCAUGCUAGUGUCCCACCCAGAUGAGGGUGACUUAGAAUUCUGUGUUUAUGUGCCUGUGUGUGUGGAUGGGUGUGUGUCUGUCUUGGGAUGGGGUGUUCUUGCACCACUUUGUGUUCUUAGUGAGACCACAGUGUAAGUGGCCGUGUGUGUGUGUGGGGGGGGGCACCUAGACAUUGUGGUGUGUCUGUAUGGCUCUGUGUUUUCAGGGGUGGGUGACACAGGCCUGUCUGAUGAGCACCAGGUCUGUUCCAGGCUGUGGCAAGCUGGCUCUUGCGGUCGCACUAGUGUGGAAUUCUCGGGUGUCAAGG
B11: ENSMUSG00000043670.204|Diras1|34:38;48:57;63:70;103:107;136:148;172:177;180:184;189:193 (ssRNA)
RNA: GGGAGUUCUACAGUCCGACGAUCGCUUCGAUAUCCGCAUGCUAGUGUCCCACCCAGAUGAGGGUGACUUAGAAUUCACACAUUAUGUGCCACACACACACGAUGGCACACACACUGUCUUGGGAUGGGGUGUUCUUGCACCACUUACACAUCUUAGUGAGACCACAGUGUAAGUGGCCCACACACACACACGGGGGGGGCACCUAGACAUUGUGCACACACUCAUACGCUCACACAUUUCAGGGGUGGGUGACACAGGCCUGUCUGAUGAGCACCAGGUCUGUUCCAGGCUGUGGCAAGCUGGCUCUUGCGGUCGCACUAGUGUGGAAUUCUCGGGUGUCAAGG
B12: ENSMUSG00000034801.21|Sos2 (ssRNA)
RNA: GGGAGUUCUACAGUCCGACGAUCGCUUCGAUAUCCGCAUGCUAGCCCUCUCCACGGAUUCCACGCAGCUGUCACUUGCUCAGCUCCAGUCACAGCAGCCUUGCUCAUCUUCCAGCUCCUCCUGUCCCACCAAGGCAGAAUUCAAGCCCUCUCUUACCAAAGCUGCCACCAAAGACUUACAAACGGGAGCUUUCCCACCCGCCACUGUAUAGACUGCCUCUGCUGGAAAAUGCAGAAACUCCUCAAUGACCUUGGCCAUAUGUAGUCAUUGACACUGGAAUAGUAUUUGUAAAGGUUUUUAAUUCUCUUGCGGUCGCACUAGUGUGGAAUUCUCGGGUGUCAAGG
B13: ENSMUSG00000042529.183|Kcnj12 (ssRNA)
RNA: GGGAGUUCUACAGUCCGACGAUCGCUUCGAUAUCCGCAUGCUAGUUUAAUCUUUCCCUACUGCCCUAAGUCCACUCAUGAAGCUCCCCAGGCCCUUCUGAGAUUGCAGAGGCUGCUUGCUCAUAGCCAUGACCCUGCCUGCUUUUGUCCCACACUGCUGGGGCAGGAUGAUGAAGCCCUGCUGGUCCCAGCCAGUCAUCUCCUGCUGGAAGGCAGAGUCUAGGGGAGAAGAGAAACACCCCCACCCCCACCCCUAUCCCGCACCAGCCCCCUGCCACCAUAGAGAUAGACCAGAGAAAUGUCACUCUUGCGGUCGCACUAGUGUGGAAUUCUCGGGUGUCAAGG

Biological target: TDP-43 (Homo sapiens, UniProt Q13148 1-414)
Test: RNA Bind-n-Seq with designed 260-mer pool; 25 mM Tris-HCl, 150 mM KCl, 3 mM MgCl2, BSA (printed 500 mg/mL), 20 units/mL SUPERase IN; pH not stated; 500 nM RNA pool, 1 h, 4 C; TDP-43 5, 50, 500 nM; high values mean tight binding
Conditions: protein: recombinant; tags: SBP (GST cleaved off with PreScission; pGEX-GST-SBP)
How it was run: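 An in vitro-transcribed pool of 260-nt 3′ UTR oligos (500 nM) was incubated for 1 h at 4 °C with recombinant SBP-tagged TDP-43 at 5, 50 or 500 nM held on streptavidin beads. The buffer contained 25 mM Tris-HCl, 150 mM KCl, 3 mM MgCl2, BSA and SUPERase IN. Biotin-eluted bound RNA was sequenced, and binding, R, is each oligo's normalized read abundance in the bound sample over that in input.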

Sequence of TDP-43 (Q13148 whole entry): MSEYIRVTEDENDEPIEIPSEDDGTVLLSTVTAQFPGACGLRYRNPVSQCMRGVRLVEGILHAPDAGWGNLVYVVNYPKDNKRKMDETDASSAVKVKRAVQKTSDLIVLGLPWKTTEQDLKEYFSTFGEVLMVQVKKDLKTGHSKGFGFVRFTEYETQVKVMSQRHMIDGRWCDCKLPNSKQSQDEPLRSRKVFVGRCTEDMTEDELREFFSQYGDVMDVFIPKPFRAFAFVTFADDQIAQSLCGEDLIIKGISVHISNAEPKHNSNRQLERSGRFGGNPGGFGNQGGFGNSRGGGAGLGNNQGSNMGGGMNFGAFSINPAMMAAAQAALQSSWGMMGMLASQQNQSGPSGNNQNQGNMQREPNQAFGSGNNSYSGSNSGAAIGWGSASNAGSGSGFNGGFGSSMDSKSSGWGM

| Binder | binding signal |
| --- | --- |
| B1 | 5.71 R (bound/input frequency ratio) |
| B2 | 11.3 R (bound/input frequency ratio) |
| B3 | 4.7 R (bound/input frequency ratio) |
| B4 | 5.44 R (bound/input frequency ratio) |
| B5 | 7.91 R (bound/input frequency ratio) |
| B6 | 6.69 R (bound/input frequency ratio) |
| B7 | 6.42 R (bound/input frequency ratio) |
| B8 | 3.28 R (bound/input frequency ratio) |
| B9 | 6.21 R (bound/input frequency ratio) |
| B10 | 6.58 R (bound/input frequency ratio) |
| B11 | 1.1 R (bound/input frequency ratio) |
| B12 | 1.01 R (bound/input frequency ratio) |
| B13 | 1.85 R (bound/input frequency ratio) |
